Molecules are shown by their SMILES. Among all 3,300 compounds or so, about 35 (1%) were called active. A selection follows. Unmarked numbers belong to inactive results. Cut-off read from the data, not from the text of the source: active = inhibition above about 11%; inactive = the rest.

In the test the target is 1-phosphatidylinositol 4,5-bisphosphate phosphodiesterase beta-3 (Homo sapiens) (UniProt Q01970). Briefly: PLC-beta3 inhibitor confirmation, biochemical, fluorescence, purified enzyme (AID 743261). To be noted: purified PLC-beta3, fluorogenic substrate fluorescence; at 12.3 µM; stronger effect = higher value.
1-phosphatidylinositol 4,5-bisphosphate phosphodiesterase beta-3 (Homo sapiens), sequence (Q01970 whole entry, looked up): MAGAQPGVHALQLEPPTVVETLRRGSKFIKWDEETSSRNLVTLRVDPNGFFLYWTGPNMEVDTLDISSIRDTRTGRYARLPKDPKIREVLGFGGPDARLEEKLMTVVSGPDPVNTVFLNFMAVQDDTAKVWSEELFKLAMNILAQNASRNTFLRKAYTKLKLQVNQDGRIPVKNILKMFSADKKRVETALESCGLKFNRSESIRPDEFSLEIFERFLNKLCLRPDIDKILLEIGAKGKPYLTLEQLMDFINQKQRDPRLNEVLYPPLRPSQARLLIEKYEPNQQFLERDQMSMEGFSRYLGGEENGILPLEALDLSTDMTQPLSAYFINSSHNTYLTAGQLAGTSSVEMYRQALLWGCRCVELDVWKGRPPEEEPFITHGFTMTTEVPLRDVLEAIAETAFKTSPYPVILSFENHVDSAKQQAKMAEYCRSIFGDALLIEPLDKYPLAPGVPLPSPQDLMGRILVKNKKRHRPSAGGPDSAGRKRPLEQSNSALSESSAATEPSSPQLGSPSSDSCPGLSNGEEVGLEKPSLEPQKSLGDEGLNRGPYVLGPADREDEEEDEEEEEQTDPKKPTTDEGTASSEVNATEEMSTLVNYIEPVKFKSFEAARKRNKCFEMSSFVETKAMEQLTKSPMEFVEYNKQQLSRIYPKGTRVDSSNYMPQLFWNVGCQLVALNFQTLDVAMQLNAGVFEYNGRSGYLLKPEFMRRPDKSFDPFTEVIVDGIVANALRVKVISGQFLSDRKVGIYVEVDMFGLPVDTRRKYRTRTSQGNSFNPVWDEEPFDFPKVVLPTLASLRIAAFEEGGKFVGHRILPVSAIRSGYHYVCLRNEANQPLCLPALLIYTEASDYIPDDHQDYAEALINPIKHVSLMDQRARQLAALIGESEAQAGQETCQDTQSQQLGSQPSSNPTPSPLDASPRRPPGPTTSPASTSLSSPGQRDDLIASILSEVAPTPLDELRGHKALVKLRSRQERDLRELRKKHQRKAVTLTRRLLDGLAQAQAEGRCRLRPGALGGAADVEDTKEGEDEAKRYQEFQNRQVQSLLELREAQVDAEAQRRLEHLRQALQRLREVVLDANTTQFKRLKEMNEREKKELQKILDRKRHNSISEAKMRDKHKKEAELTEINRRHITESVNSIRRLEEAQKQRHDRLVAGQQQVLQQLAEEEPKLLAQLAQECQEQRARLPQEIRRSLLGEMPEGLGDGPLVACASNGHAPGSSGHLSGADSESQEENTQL
On to `O=S(=O)(Nc1ccc(Oc2ncccn2)c(Cl)c1)c1ccc(F)cc1`, for which the inhibition is -3.4%.

For the compound `CCn1c(SCC(C)=O)nc2sc3c(c2c1=O)CCCC3`, the inhibition was -2%.

Regarding `COc1ccc(C(N)c2csc(NC(=O)Nc3cccc(C(F)(F)F)c3)n2)cc1` (stereo not given), the inhibition was 3.1%.

Regarding `O=[N+]([O-])c1cc(C(F)(F)F)ccc1NN=C1CCCC1`, the inhibition is 2.81%.

For the compound `Cc1ccc(/C=N/NC(=O)CSc2nc3ccccc3o2)cc1`, the inhibition was -1.23%.

`CC(=O)C12CC(C)=C(C)CC1CC1C3CCC4=CC(=O)CCC4(C)C3CCC12C` (stereo not given): the inhibition is -2.56%.

In the case of `C=CCn1c(SCn2nnc3ccccc3c2=O)nnc1-c1ccc(Cl)cc1`, the inhibition is -0.45%.

As to `Cc1ccc(C)c(N2CCN(S(=O)(=O)c3c(C)[nH]c(C)c3C(=O)N3CCCC3)CC2)c1`, the inhibition is -5.1%.

Consider `Cc1cc(NC(=O)COn2nnc3ccccc32)no1`, for which the inhibition is -9.92%.

With `C[C@]12c3[nH]c4ccc(Cl)cc4c3CCN1C(=O)[C@@H](CC(=O)NCCCn1ccnc1)C[C@@H]2C(=O)N1CCOCC1`, the inhibition was -2.45%.

Regarding `O=C(c1ccc2c(c1)OCO2)N1CCNc2ccccc2C1`, the inhibition is -2.69%.

`Cc1c(C(=O)c2cccc([N+](=O)[O-])c2)c2ccccn2c1CCC#N`: the inhibition was 6.14%.

As to `N#C[C@]1(S(=O)(=O)c2ccccc2)C[C@@H]2ON=C(c3cccc(Br)c3)[C@@H]2C1`, the inhibition is 0.44%.

Take `CCOc1ccc(CCNC(=O)COC(=O)CCS(=O)(=O)c2ccc(C)cc2)cc1OCC`: the inhibition is -2.58%.

For `CCOc1ccccc1NC(=O)c1cccnc1`, the inhibition was -4.38%.

For the compound `Cc1nc(-c2ccc(F)cc2)c(CC(=O)N2CCN(S(=O)(=O)c3ccc(F)cc3)CC2)s1`, the inhibition was -1.44%.

Turning to `CCC[C@H]1CCCC/C=C\CCCC(=O)OCCN1C(=O)OC(C)(C)C`, the inhibition was 7.62%.

Turning to `O=S1(=O)c2ccc(Br)cc2OC[C@H](Cc2ccccc2)N1Cc1cn(Cc2ccccc2)nn1`, the inhibition is 6.58%.

`CCCCn1c(SCC(=O)N2CCCC2=O)nc2cc(S(N)(=O)=O)ccc21`: the inhibition is 0.23%.

As for `O=C(C(c1ccccc1)c1ccccc1)N1CCN(CC(O)COc2ccccc2)CC1` (stereo not given), the inhibition was 3.79%.

As for `CN(CC(=O)NC1CCCCC1)S(=O)(=O)c1ccc(Br)s1`, the inhibition is 3.57%.

Take `CCOc1ccccc1NC(=O)CCN1CCN(S(=O)(=O)c2ccc(OC)cc2)CC1`: the inhibition is -0.62%.

Regarding `O=C(Nc1cccc([N+](=O)[O-])c1)Nn1cnnc1`, the inhibition is 0.35%.

Regarding `C=CCOc1ccccc1/C=N/NC(=O)Cc1ccccc1`, the inhibition was -2.73%.

Take `CN(C(=O)c1ccc(NC(=O)Cc2cccc(NC(=O)C3CCN(C(=O)c4ccccc4)CC3)c2)cc1)C1CC1`: the inhibition is -1%.

Take `O=C(CCNS(=O)(=O)c1ccc(Br)cc1)NCC1CCCO1` (stereo not given): the inhibition was 1.04%.

In the case of `C=CCN(c1ccc(Cl)cc1)S(=O)(=O)c1cccc(C(=O)OCC(=O)N(C)C)c1`, the inhibition is -16%.

Take `OC(CNCC1CCCO1)Cn1c2ccc(Br)cc2c2cc(Br)ccc21` (stereo not given): the inhibition is -1.89%.

In the case of `O=C(C[C@H]1C(=O)N(c2ccc(F)c(F)c2)C[C@@H]1Cc1ccccc1)Nc1ccccc1`, the inhibition is 9.92%.

`CCc1ccc(-c2nc(SCC(=O)NC3CCCC3)n[nH]2)cc1`: the inhibition is -2.19%.

For `O=C1/C(=C\c2ccsc2)NC(=S)N1c1ccccc1`, the inhibition is -5.74%.

On to `O=C(NC12CC3CC(CC(C3)C1)C2)N1CCCC(CO)C1` (stereo not given), for which the inhibition is -3.42%.

As for `COc1ccccc1CCNC(=O)CN1C(=O)NC2(CCCC2)C1=O`, the inhibition is 7.54%.

For the compound `CCC1CCCCN1C(=O)CSc1nc(C)cc(C)n1` (stereo not given), the inhibition was -1.69%.

In the case of `Cc1ccc(N2CC(C(=O)NCCS(=O)(=O)N3CCN(c4ccccc4)CC3)CC2=O)cc1` (stereo not given), the inhibition is 3.26%.

On to `O=c1c([N+](=O)[O-])cc(C(F)(F)F)cn1Cc1cccc(Cl)c1`, for which the inhibition is 4.27%.

`Cc1cccc(C(=O)NCCCN2CCCC2=O)c1`: the inhibition was 2.72%.

`CC1CCN(S(=O)(=O)c2ccc(S(=O)(=O)NCc3ccco3)cc2)CC1`: the inhibition was -1.58%.

For the compound `O=C(Nc1ccc(Br)cc1)C1CCC(=O)N1Cc1ccccc1Cl` (stereo not given), the inhibition is -0.11%.

Take `Cc1ccccc1C(=O)Nc1ccccc1Sc1ccccc1`: the inhibition was -4.34%.

As for `CCOc1ccccc1C1CC(c2cccc(NS(C)(=O)=O)c2)=NN1C(=O)c1ccccc1` (stereo not given), the inhibition was -3.53%.

On to `CCOC(=O)N1CCC(c2cc(=O)n(-c3ccccc3)[nH]2)CC1`, for which the inhibition was 2.09%.

For `O=C1N[C@@H](c2ccccc2)COC(=O)[C@H](Cc2ccc(F)cc2)C/C=C\C[C@@H]1CC(=O)N(CCO)Cc1ccccc1`, the inhibition was 0.87%.

With `C=CC1=C(C(=O)O)N2C(=O)[C@@H](NC(=O)/C(=N\OCC(=O)O)c3csc(N)n3)[C@H]2SC1`, the inhibition was 20.5% (active).

For `C=CCOc1ccc(Cl)cc1CNCCCN1CCOCC1`, the inhibition was 1.5%.

For `COc1cc(NC(=O)COC(=O)c2ccc([N+](=O)[O-])s2)cc(OC)c1OC`, the inhibition is 2.2%.

`Cc1ccc(Cn2ccc(NC(=O)C3C4CCC(C4)C3C(=O)O)n2)cc1` (stereo not given): the inhibition was -9.86%.

For the compound `CCc1c(Nc2ccccc2C)nc(N)[nH]c1=O`, the inhibition was 1.95%.

`Cc1ccc(-c2cn(S(=O)(=O)c3cccc([N+](=O)[O-])c3)nc2N)cc1`: the inhibition is -2.7%.

In the case of `COc1ccc(-c2ccc(CN3C(CC(C)C)C(=O)N(Cc4cn(CC5CCCCC5)nn4)CCS3(=O)=O)cc2)cc1` (stereo not given), the inhibition was -1.28%.

Take `CC1(C)CC(=O)C=C(NCCN2CCNCC2)C1`: the inhibition is -4.21%.

In the case of `CC(C)(C)c1ccc(C(=O)Nc2cc(Cl)c(Br)cc2C(=O)O)cc1`, the inhibition is -8.39%.

For `COc1ccc(NC(=O)c2ccc(OC)cc2)cc1`, the inhibition is -4.41%.

Consider `CC(C)Oc1ccc(CC(=O)NNC(=S)Nc2ccc(Br)cc2)cc1`, for which the inhibition is -6.23%.

Turning to `Cc1cc(NC(=O)c2ccc(F)cc2)ccc1NC(=O)c1ccco1`, the inhibition is 8.74%.

With `CC(=O)C1=C(O)C(=O)N(c2cccnc2)C1c1ccc([N+](=O)[O-])cc1` (stereo not given), the inhibition was -1.47%.

For `COc1ccccc1C(=O)Nc1cccc(C(=O)N2CCOCC2)c1`, the inhibition was -1.43%.

Consider `CCOc1ccc(OCC)c(NC(=O)CSc2nnc(Cn3cnc4ccccc43)n2C)c1`, for which the inhibition is 2.61%.

Take `CCOc1ccc(NC(=O)[C@H](C)NC(=O)C2CC(=O)N(c3ccc(OC)cc3)C2)cc1` (stereo not given in full): the inhibition is -3.05%.

For `CCc1c(C)n([O-])c2c([n+]1=O)CCCCC2`, the inhibition is -2.11%.

For orientation: inhibition means the change of the read-out against control, counted positive when it falls.

The values are drawn from PubChem BioAssay AID743261 (The Scripps Research Institute Molecular Screening Center, 2014).
